# According to the supplement of paper PMC11732987, “Enantioselective OTUD7B fragment discovery through chemoproteomics screening and high-throughput optimisation” (Communications Chemistry, 2025):
# A number with no mark means an inactive call.
# Experiments:
# Assay in all cases: log2 ratio of Biotin-Ahx-Ub-VS probe labelling (fragment/DMSO); higher = less target engagement (more negative = stronger competition), active = hit call of the paper (q ≤ 0.05, log2 ratio ≤ -1)
# Settings in all cases: compound concentration: 200 uM; treatment time: 3 h
# [1] = target: T1, OTUD6B (UniProt Q8N6M0)
# T1 sequence (whole entry): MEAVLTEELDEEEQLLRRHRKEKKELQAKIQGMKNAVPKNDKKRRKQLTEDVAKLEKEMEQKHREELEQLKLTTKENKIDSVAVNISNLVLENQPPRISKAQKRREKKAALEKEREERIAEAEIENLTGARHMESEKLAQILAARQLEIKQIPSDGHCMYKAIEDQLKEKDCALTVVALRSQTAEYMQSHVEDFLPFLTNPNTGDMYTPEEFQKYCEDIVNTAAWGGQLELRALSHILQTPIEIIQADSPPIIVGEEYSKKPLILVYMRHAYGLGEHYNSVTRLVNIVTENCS
# In short: (§1)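 Labelling with Biotin-Ahx-Ub-VS (0.5 µM final, 1 h) followed a 3 h triplicate treatment of HEK293T lysate (495 µg per sample, Tris/CHAPS/IGEPAL buffer with protease inhibitors) with fragment at 200 µM or vehicle. Labelled DUBs were NeutrAvidin-enriched, digested with LysC and trypsin, and run by diaPASEF LC-MS/MS. The values, average log2 fragment/vehicle ratios by unpaired t-test, come from global-median-normalised Spectronaut label-free quantities. Proteins with ≥2 unique peptides were used.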
# [2] = target: T2, OTUD7B (UniProt Q6GQQ9)
# T2 sequence (whole entry): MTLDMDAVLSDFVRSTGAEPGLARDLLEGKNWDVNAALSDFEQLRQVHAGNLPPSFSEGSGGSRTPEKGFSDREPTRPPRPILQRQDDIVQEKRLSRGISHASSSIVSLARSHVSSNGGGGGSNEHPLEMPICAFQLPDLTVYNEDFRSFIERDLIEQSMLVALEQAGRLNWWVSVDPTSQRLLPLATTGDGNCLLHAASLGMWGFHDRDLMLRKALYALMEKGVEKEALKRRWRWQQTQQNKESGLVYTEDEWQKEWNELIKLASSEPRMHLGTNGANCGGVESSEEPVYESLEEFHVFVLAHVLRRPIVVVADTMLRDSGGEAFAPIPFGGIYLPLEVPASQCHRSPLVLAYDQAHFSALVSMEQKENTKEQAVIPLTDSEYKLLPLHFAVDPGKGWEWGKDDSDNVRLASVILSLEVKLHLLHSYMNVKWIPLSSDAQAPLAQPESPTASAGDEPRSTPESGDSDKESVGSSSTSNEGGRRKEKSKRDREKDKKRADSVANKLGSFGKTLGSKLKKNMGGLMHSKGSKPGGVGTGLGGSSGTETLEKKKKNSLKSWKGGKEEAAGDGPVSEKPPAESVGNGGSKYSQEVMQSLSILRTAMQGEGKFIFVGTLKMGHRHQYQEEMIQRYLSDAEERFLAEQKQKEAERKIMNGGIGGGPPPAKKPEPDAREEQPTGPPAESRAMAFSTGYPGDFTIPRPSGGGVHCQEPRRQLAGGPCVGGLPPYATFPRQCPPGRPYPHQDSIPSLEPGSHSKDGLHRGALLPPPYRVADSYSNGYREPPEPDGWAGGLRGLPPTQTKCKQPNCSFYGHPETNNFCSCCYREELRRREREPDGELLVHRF
# In short: as §1
# [3] = target: PRPF8 (UniProt Q6P2Q9)
# In short: as §1
# [4] = target: T3, PSMD7 (UniProt P51665)
# T3 sequence (whole entry): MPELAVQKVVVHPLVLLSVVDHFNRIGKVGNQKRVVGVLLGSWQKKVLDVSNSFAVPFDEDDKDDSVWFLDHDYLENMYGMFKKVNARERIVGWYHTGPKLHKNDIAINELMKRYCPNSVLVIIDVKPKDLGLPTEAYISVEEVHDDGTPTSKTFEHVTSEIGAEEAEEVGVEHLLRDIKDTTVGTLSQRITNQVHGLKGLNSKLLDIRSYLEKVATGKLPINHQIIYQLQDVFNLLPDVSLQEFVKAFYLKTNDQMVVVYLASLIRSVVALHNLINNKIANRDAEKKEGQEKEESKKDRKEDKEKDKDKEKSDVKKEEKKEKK
# In short: as §1
# [5] = target: UCHL1 (UniProt P09936)
# Chain of UCHL1 (P09936 whole entry, looked up): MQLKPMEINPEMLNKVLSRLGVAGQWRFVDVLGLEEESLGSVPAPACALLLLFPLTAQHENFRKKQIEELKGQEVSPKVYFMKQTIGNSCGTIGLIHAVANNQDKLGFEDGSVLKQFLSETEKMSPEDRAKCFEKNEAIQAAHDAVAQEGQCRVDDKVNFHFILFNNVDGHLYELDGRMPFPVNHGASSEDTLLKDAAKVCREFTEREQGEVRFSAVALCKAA
# In short: as §1
# [6] = target: T4, UCHL3 (UniProt P15374)
# T4 sequence (whole entry): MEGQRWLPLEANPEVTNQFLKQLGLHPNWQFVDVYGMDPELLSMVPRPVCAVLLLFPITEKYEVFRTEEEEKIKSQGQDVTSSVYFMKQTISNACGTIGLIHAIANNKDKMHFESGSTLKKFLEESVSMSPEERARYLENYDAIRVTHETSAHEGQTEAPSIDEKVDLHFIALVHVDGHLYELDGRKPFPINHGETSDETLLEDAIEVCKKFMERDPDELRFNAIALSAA
# In short: as §1
# [7] = target: T5, UCHL5 (UniProt Q9Y5K5)
# T5 sequence (whole entry): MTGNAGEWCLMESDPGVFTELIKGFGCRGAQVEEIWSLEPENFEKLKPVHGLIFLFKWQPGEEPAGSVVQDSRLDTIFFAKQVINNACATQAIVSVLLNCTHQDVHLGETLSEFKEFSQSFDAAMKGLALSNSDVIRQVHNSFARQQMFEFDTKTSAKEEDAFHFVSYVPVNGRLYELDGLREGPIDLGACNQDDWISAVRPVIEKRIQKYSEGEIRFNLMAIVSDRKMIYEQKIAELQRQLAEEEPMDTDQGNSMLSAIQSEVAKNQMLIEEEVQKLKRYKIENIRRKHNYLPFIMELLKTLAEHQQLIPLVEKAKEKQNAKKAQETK
# In short: as §1
# [8] = target: USP10 (UniProt Q14694)
# Chain of USP10 (Q14694 whole entry): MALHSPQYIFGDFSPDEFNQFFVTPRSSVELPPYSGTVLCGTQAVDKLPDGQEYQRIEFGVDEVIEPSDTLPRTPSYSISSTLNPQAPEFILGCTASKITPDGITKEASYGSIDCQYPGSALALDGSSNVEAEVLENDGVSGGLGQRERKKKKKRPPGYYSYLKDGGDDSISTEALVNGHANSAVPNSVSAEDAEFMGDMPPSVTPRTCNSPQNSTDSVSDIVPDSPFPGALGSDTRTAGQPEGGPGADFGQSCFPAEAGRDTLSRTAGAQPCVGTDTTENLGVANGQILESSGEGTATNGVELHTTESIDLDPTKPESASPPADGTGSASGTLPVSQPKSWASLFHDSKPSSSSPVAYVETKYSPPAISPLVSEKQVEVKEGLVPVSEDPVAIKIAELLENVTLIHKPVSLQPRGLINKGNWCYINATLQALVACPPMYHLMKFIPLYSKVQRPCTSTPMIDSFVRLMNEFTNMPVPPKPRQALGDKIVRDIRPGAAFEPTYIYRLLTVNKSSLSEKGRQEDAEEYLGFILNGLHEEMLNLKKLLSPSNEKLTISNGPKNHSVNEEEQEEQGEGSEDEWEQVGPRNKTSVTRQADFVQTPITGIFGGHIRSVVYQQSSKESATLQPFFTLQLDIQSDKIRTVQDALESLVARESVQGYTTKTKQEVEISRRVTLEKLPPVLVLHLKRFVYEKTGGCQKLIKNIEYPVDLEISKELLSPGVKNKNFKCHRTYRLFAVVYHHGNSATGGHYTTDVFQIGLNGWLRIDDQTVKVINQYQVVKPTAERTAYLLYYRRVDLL
# In short: as §1
# [9] = target: T6, USP15 (UniProt Q9Y4E8)
# T6 sequence (whole entry): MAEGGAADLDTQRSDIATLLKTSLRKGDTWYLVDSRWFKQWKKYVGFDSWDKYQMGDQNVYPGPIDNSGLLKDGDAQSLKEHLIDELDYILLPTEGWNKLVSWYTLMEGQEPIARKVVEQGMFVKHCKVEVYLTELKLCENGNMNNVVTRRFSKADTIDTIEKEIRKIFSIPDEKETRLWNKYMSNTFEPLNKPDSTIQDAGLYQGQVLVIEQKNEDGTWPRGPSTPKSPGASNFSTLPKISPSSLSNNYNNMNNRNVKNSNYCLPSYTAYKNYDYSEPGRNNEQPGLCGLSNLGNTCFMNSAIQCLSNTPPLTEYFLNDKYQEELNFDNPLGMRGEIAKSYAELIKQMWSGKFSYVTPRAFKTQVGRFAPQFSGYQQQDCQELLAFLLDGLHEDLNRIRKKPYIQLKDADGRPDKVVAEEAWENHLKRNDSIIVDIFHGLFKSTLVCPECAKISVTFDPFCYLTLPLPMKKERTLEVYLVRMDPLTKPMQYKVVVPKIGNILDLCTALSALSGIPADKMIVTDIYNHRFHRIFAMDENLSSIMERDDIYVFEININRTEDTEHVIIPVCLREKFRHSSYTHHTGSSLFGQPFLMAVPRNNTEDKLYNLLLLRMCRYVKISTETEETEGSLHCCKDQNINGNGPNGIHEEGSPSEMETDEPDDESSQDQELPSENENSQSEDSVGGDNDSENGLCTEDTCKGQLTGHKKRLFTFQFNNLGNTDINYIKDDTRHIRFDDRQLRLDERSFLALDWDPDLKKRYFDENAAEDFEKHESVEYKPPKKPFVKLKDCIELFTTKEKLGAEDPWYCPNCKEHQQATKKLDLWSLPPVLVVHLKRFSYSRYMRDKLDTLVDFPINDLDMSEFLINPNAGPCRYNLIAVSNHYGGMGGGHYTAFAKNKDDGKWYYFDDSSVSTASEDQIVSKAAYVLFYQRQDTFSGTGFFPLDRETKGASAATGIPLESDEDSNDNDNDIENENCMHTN
# In short: as §1
# [10] = target: USP16 (UniProt Q9Y5T5)
# Chain of USP16 (Q9Y5T5 whole entry, looked up): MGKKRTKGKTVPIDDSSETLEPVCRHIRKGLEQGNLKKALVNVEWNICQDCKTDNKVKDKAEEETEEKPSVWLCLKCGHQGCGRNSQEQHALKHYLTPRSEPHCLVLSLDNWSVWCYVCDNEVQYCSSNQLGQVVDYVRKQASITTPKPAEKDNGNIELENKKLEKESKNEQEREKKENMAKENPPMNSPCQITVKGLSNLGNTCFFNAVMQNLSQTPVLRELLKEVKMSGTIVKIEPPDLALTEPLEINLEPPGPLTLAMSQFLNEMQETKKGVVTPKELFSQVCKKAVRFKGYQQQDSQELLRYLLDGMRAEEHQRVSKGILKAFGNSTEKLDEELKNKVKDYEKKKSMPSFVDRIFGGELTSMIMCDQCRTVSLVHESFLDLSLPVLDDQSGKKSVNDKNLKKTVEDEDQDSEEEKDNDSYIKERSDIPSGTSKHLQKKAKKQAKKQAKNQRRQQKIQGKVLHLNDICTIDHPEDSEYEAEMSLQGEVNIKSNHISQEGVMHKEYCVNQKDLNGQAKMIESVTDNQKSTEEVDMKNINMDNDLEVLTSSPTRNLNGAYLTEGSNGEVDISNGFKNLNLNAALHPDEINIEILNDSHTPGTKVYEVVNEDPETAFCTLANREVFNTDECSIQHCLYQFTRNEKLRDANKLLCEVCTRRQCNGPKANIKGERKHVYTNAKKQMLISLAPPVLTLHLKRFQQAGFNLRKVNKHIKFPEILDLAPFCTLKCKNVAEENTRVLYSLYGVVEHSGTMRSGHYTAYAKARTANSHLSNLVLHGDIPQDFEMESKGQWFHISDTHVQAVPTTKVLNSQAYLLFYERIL
# In short: as §1
compound,measurement,setting,value
COCC[C@@H](NC(=O)CCl)c1ccccc1,log2 ratio of Biotin-Ahx-Ub-VS probe labelling,[1],0.0947
same,log2 ratio of Biotin-Ahx-Ub-VS probe labelling,[2],-0.357
same,log2 ratio of Biotin-Ahx-Ub-VS probe labelling,[3],-0.103
same,log2 ratio of Biotin-Ahx-Ub-VS probe labelling,[4],-0.216
same,log2 ratio of Biotin-Ahx-Ub-VS probe labelling,[5],-1.4 (active)
same,log2 ratio of Biotin-Ahx-Ub-VS probe labelling,[6],0.334
same,log2 ratio of Biotin-Ahx-Ub-VS probe labelling,[7],-0.0927
same,log2 ratio of Biotin-Ahx-Ub-VS probe labelling,[8],0.0397
same,log2 ratio of Biotin-Ahx-Ub-VS probe labelling,[9],-0.00696
same,log2 ratio of Biotin-Ahx-Ub-VS probe labelling,[10],-0.303
